Laboratory results published in PubChem BioAssay (NCI).
Values joined by “and” are separate entries in the source; they are usually repeats but may differ in a detail not shown here. Equal entries are not always repeated. The panel holds about 83,000 compounds, 20% with a hit somewhere; the sample as a whole holds those more often.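 Cells were grown in 96-well plates and exposed to the test compound at a single concentration for 48 hours; results are reported as percent growth, with values below 10 considered active.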 Active and inactive are the calls of the source.

The compounds below were run on MDA-MB-468 breast (assay: NCI-60 one-dose screen, 48 h (100 = growth as untreated, 0 = no growth, -100 = all killed)). Details: 10 µM unless noted.

SMILES | growth
CN(C)c1cccc2c(S(=O)(=O)/N=C(\N)Nc3nc4ccccc4s3)cccc12 | -8.02% (active)
Cc1nnc(Nc2ccc(NC(=O)Nc3ccc(Cl)cc3)cc2)c2ccccc12 | 6.44% (active)
CCCCCCCC(=O)SCC/C=C/[C@@H]1CC(=O)NCc2cccc(n2)C2=N[C@@](C)(CS2)C(=O)N[C@@H](C(C)C)C(=O)N1 | -10.5% (active)
C=C1c2nc3ccccc3n2C=C(c2ccc(Cl)cc2)N1Cc1ccccc1 | 59.1% (inactive)
O=c1c2cc(F)ccc2sc2c(NCCN3CCOCC3)nc3ccccc3c12 | 71.3% (inactive)
Cc1cc(=O)n2nnc3cc(C(F)(F)F)ccc3n12 | 122% (inactive)
O=C1Nc2ccccc2/C1=C/c1cn(CC(O)Cn2cc(/C=C3\C(=O)Nc4ccccc43)c3ccccc32)c2ccccc12 (stereo not given) | -84.8% (active)
Oc1cccc(-c2nc3sccn3c2-c2ccncn2)c1 | 83% (inactive)
CCCCC(=O)Nc1ncc(Cc2ccccc2Cl)s1 | 14.1% (inactive)
Nc1ncc(-c2ccc3ncnc(N4CCc5cc(F)c(Cl)cc54)c3c2)cc1CO | -39.8% (active)
COc1ccc(-c2cc(-c3ccc(N4CCOCC4)cc3)n3c(n2)nc2ccccc23)cc1OC | 93.7% (inactive)
O=[N+]([O-])c1cc(S(=O)(=O)Nc2ccccc2)ccc1Cl | -33.4% (active)
O=C1C=CC(=O)C2=C1CCCC2 | 61.5% (inactive)
O=C1C=C(c2ccccc2)C(O)(c2ccccc2)C1 (stereo not given) | 108% (inactive)
COc1cc2c(c(OC)c1OC)CCC(c1cccc(NC(=O)c3ccc(Br)cc3)c1)O2 (stereo not given) | 35.8% (inactive)
Cc1nc2ccccc2c(/C=C/c2ccc(Cl)cc2)c1C(=O)/C=C/c1ccccc1 | 12.7% (inactive)
COc1cc(NCC(O)CN(CC(C)C)CC(C)C)c2ncccc2c1 (stereo not given) | -19.8% (active)
CCN1c2ccccc2C(Cl)(c2ccc(N(C)C)cc2)c2ccccc21 | 86.6% (inactive)
CN(C)c1ccc(/C=C/c2cc[n+](C)c(/C=C/c3ccc(N(C)C)cc3)c2)cc1 | -12.7% (active)
CC(=O)Nc1cccc(Nc2nc(N[C@@H](C)c3ccccc3)c3ccccc3n2)c1 | -39.8% (active)

SMILES | growth
Cc1cc(Cc2ccccc2)c(O)c(Cc2ccccc2)c1 | 95.8% (inactive)
CCc1ccc(Oc2c(-c3ccc(OCc4ccc(Cl)cc4)cc3O)n[nH]c2C(F)(F)F)cc1 | 13.1% (inactive)
CC(=O)Oc1ccc(CCN2C(=O)CSC2=S)cc1 | -12.9% (active)
N#Cc1cccc(/C=C(/C(=O)c2ccccc2)c2ccccc2)c1 | 48.9% (inactive)
COc1ccc(-c2nc3ccc(-c4nnc(SCC(=O)Nc5ccc(C(C)=O)cc5)o4)cc3[nH]2)cc1 | 109% (inactive)
C=CN(C(=O)N1CCN(c2cc3c(cc2F)c(=O)c(C(=O)O)cn3C2CC2)CC1)c1nc(-c2ccc(Cl)cc2)cs1 | 76.3% (inactive)
CCC1=C(c2ccc(OC)cc2)C(C)Oc2cc(OC(C)=O)ccc21 (stereo not given) | -14.1% (active)
Cc1cc2c(c(=O)o1)C(c1ccc(OC(=O)N3CCOCC3)cc1)C(C#N)=C(N)O2 (stereo not given) | 119% (inactive)
Cc1cc(C)c(C(=O)c2cccs2)c(C)c1 | 105% (inactive)
N=C(N)c1ccc(-c2ccc(-c3ccc(F)cc3)o2)o1 | 5.37% (active)
O=C(Nc1ccccc1)OCC(CN1CCCCC1)OC(=O)Nc1ccccc1 (stereo not given) | 59% (inactive) and 94.1% (inactive)
c1ccc(-c2cc3n4c(-c5ccccc5)nn(-c5ccccc5)c4cnc-3n2)cc1 | 70.2% (inactive)
Nc1nc2ccccc2c2c1S(=O)(=O)c1ccc(Cl)cc1C2=O | 10.8% (inactive)
CN=c1ccc2nc3ccc(N)cc3sc-2c1 | -5.28% (active)
C=C1CC[C@@H]2C(C)(C)[C@@H](O)CC[C@@]2(C)[C@@H]1COc1ccc2ccc(=O)oc2c1 | 53.1% (inactive)
CC1(C)CC[C@]2(C(=O)O)CC[C@]3(C)C(=CCC4[C@@]5(C)C[C@@H](O)[C@@H]6OC(c7ccccc7O)OC[C@@]6(C)C5CC[C@]43C)C2C1 (stereo not given in full) | 69.4% (inactive)
CN(C)CCOc1cccc(NC2=C(Cl)C(=O)C(Nc3cccc(OCCN(C)C)c3)=C(Cl)C2=O)c1 | -47.1% (active)
CCN(CC)CCCNc1nc(C)cc(Nc2ccc3nc(C)cc(N)c3c2)n1 | 117% (inactive)
COc1cc(/C=C(\C#N)C(=O)c2ccccc2)ccc1OCc1ccccc1 | 96.4% (inactive)
O=C(CCN1CCCC1)Nc1ccc2c(NCCc3ccccc3)c3ccccc3nc2c1 | -40.8% (active)
